# Compound activity (PubChem BioAssay)
# RXFP1 antagonist: qHTS Assay for Antagonists of the Relaxin Receptor RXFP1; hit rate 0.59% among 350,000; Relaxin receptor 1 (Homo sapiens), Q9HBX9; activity change, negative = inhibition, % at 57.5 µM; AID 1259400, 2018; HEK293-RXFP1, relaxin-stimulated cAMP HTRF, 30 min; hits give low values;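 active means activity change of -60% or lower, but not beyond a set lower limit; inconclusive means change between -60% and -40%, or beyond the set limit; inactive means change above -40%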; further: on the % scale 0 is the no-effect control and ±100 the full control effect
# Target sequence (Q9HBX9 whole entry, looked up): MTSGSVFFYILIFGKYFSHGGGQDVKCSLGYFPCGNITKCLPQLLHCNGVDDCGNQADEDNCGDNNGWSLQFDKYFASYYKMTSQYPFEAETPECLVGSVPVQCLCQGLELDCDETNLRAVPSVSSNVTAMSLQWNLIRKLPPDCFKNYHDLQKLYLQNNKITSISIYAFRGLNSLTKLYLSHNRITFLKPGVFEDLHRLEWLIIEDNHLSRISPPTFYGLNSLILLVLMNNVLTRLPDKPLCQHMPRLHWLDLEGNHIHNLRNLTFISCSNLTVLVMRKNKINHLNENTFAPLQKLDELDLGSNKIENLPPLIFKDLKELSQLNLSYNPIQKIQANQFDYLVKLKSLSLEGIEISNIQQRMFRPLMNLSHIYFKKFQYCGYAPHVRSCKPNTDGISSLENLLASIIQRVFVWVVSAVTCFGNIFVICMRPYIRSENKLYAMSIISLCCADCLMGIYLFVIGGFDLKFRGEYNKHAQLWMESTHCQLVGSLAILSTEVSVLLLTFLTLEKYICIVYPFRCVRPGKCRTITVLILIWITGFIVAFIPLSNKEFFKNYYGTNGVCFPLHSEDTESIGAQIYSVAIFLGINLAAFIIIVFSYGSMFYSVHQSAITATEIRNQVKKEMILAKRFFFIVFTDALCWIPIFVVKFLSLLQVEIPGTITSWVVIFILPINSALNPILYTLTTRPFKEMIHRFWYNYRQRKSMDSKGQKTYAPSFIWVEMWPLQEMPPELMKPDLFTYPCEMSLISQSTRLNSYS
# gsp antag: qHTS for Antagonists of gsp, the Etiologic Mutation Responsible for Fibrous Dysplasia/McCune-Albright Syndrome: qHTS. Potency, µM (highest dose often 76.9 µM), inactives show at the top dose activity change, negative = inhibition, hits mostly inhibitors. gsp-mutant cells, cAMP HTRF, 30 min. AID 624288, 2012. hit rate 0.4% among 340,000; calls by dose curve; cell line not stated here;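 further: intracellular cAMP measured with PDE inhibitor Ro 20-1724 present during compound exposure; potency means the concentration at half of the fitted maximal effect; on the % scale 0 is the no-effect control and ±100 the full control effect; nearly all actives have a fitted effect of over 65% in size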
#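 HTRF cAMP read-out (cAMP-d2 plus anti-cAMP antibody-K in lysis buffer, 30 min RT). Before lysis, cells are exposed to compounds with […] for 30 min at 37C in DPBS containing Ca/Mg, BSA and Tween 20.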
# Tb PFK inh-1: qHTS Assay to Find Inhibitors of T. brucei phosphofructokinase; T. brucei PFK, ADP-Glo luminescence; ATP-dependent 6-phosphofructokinase (Trypanosoma brucei brucei), O15648; Potency, µM (highest dose often 57.5 µM), without a hit: at the top dose activity, negative = inhibition, usual class: inhibitors; hit rate 0.17% among 330,000;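 further: potency means the concentration at half of the fitted maximal effect; 0% = uninhibited 1x PFK enzyme wells and -100% = no-enzyme wells; nearly all actives have a fitted effect of over 60% in size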
#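 Compounds were pin-transferred as a titration series up to 57 uM into substrate buffer (0.5 mM F6P, 0.1 mM ATP, pH 8.0), then 1.25 nM PFK was added and reactions ran 45 min before ADP-Glo detection.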
# p53 reactivation: qHTS assay for re-activators of p53 using a Luc reporter | H1299 p53-A138V BP100-luciferase reporter, luminescence, 24 h | Potency, µM (top dose mostly 92.2 µM), inactives show at the top dose activity change, positive = activation, actives largely listed as activators | hit rate 0.063% among 320,000 | AID 504706, 2011; further: potency means the concentration at half of the fitted maximal effect; % of control where 0% means no effect; nearly all actives have a fitted effect of over 45% in size
#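 H1299 (p53-null), stable ts p53-A138V + BP100-Luc; 1000 cells/well, Opti-MEM/10% FBS; cpd 4 pt, 1:5; 24 h, 37 deg C, 5% CO2; detection reagent 10 min RT; luminescence.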
# gsp ag: qHTS for Agonist of gsp, the Etiologic Mutation Responsible for Fibrous Dysplasia/McCune-Albright Syndrome: qHTS | hit rate 0.13% among 340,000 | Potency, µM (series often up to 76.9 µM), for the others: at the highest dose activation (cAMP increase), usual class: activators | gsp mutant cells, cAMP HTRF, 30 min; active means well fitted activation curve with a large enough effect; inconclusive means small, poorly fitted or top-dose-only effect, or another doubt; inactive means no such curve, though single readings can be large or run the other way; cell line not stated here;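 further: phosphodiesterase inhibitor Ro 20-1724 added with compounds to block cAMP breakdown; potency means the concentration at half of the fitted maximal effect; nearly all actives have a fitted effect of over 60% in size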
#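 Cells stably selected in G418 were plated at 2000/well, grown 16-24 hr, then given compounds in DMSO with the PDE inhibitor […] (300 uM solution added) for 30 min at 37C; cAMP was read by HTRF.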
# RXFP1 agonist: qHTS Assay for Agonists of the Relaxin Receptor RXFP1 | Relaxin receptor 1 (Homo sapiens), Q9HBX9 | HEK293T-RXFP1 cAMP TR-FRET, 30 min; response scale: percent of porcine relaxin response, buffer zero | Potency, µM (highest dose often 57.5 µM), for inactives: at the top dose activation, hits mostly activators | hit rate 0.3% among 370,000 | AID 2676, 2010; further: potency means the concentration at half of the fitted maximal effect; on the % scale 0 is the no-effect control and ±100 the full control effect; nearly all actives have a fitted effect of over 60% in size
#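 HEK293 cells stably expressing RXFP1, treated 30 min at 37C with compounds plus PDE4 inhibitor Ro 20174; cAMP measured by HTRF TR-FRET. Normalized to buffer and 29 nM porcine relaxin; EC50 by Hill fit.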
# TbPFK ATP: Tb PFK orthogonal confirmatory assay using ATP depletion (Kinase-Glo Plus) as an alternative measure of Tb PFK activity: Hit Validation | shares compounds with Tb PFK inh-1 | Tb PFK enzyme, ATP depletion, Kinase-Glo Plus luminescence | Potency, µM (titrated, usually from 57.5 µM), for inactives: at the top dose inhibition | hit rate 47% among 1,100 | AID 504636, 2011; calls by dose curve; further: potency means the concentration at half of the fitted maximal effect; nearly all actives have a fitted effect of over 60% in size
# Tb PFK inh-2: Inhibitors of T. brucei phosphofructokinase: Hit Validation; shares compounds with Tb PFK inh-1; purified T. brucei PFK, ADP-Glo luminescence, 45 min; Potency, µM (series often up to 57.5 µM), inactives show at the highest dose activity change, negative = inhibition, hits mostly inhibitors; hit rate 41% among 1,100;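 further: potency means the concentration at half of the fitted maximal effect; plate controls were full PFK enzyme control for no effect and no enzyme control for full effect; nearly all actives have a fitted effect of over 60% in size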
# The depositor's hits bear a star; ? = inconclusive; nt = no result shown; [ ] = remark or other dose. A selection: hits, their analogues and other compounds. The true share with any hit is near 1.1%. Unless noted, the call rests on the fitted dose curve; in most records, active means well fitted curve in the direction sought with a large enough effect; inconclusive means small, poorly fitted or top-dose-only effect, or another doubt; inactive means no such curve, though single readings can be large; an effect the other way counts as inactive or inconclusive.
SMILES,RXFP1 antagonist,gsp antag,Tb PFK inh-1,p53 reactivation,gsp ag,RXFP1 agonist,TbPFK ATP,Tb PFK inh-2
NN1C(=O)/C(=C2/Sc3ccccc3N2CCCS(=O)(=O)O)SC1=S,14,10%,30µM*,nt,?,?,19µM*,?
O=C(COc1ccccc1F)Nc1ccc(S(=O)(=O)Nc2nccs2)cc1,?,-6%,4.8µM*,1%,29%,-2%,2.1µM*,6µM*
COc1ccc(NC(=O)C(=O)NNC(=O)c2cccs2)cc1,-8,0%,?,14%,-34%,1%,-28%,?
Fc1ccc(CCNCc2ccc(Cl)c(Cl)c2)cc1,-9,13%,?,-5%,18%,-1%,15µM*,27µM*
CCCn1cc2c3c(cccc31)C1CC(C)CN(C)C1C2 (stereo not given),nt,nt,0%,-4%,nt,4%,nt,nt
Cc1ccc(C)c(CN2C(=O)c3ccccc3Sc3ccc(C(=O)N4CCC5(CC4)OCCO5)cc32)c1,-6,nt,nt,nt,nt,-4%,nt,nt
O=c1c2ccccc2nc(/C=C/c2ccccc2)n1-c1ccc(O)cc1,-12,-22%,0%,-1%,-5%,1%,nt,nt
COC(=O)CCCCC1SCC(NC(=O)c2ccccc2)C1Cl (stereo not given),-19,-8%,-5%,8%,?,-1%,nt,nt
O=c1[nH]sc2ccccc12,?,-2%,19µM*,-16%,17%[15.4 µM],1%,21µM*,27µM*
Cc1cc(OCCCC(=O)NCc2cccs2)ccc1Cl,-15,-3%,0%,nt,-6%[15.4 µM],0%,nt,nt
Cc1cc(C)c2c(=O)n(CC(=O)Nc3ccc(Cl)cc3)sc2n1,-26,-11%,8.5µM*,-13%,?,1%,?,3.8µM*
Oc1ccc(N=Nc2ccccc2-c2nn[nH]n2)c(O)c1,11,0%,?,-5%,-21%,0%,-29%,?
Cc1nc2cc(NC(=O)COc3ccc(C#N)cc3)ccc2n1-c1ccccc1,2,?,21µM*,5%,26%,0%,?,?
N=c1ccn(Cc2ccc(Cl)c(Cl)c2)cc1,1,1%,1.7µM*,-10%,-2%,-3%,2.4µM*,5.4µM*
O=C(OCc1ccc(Cl)c(Cl)c1)c1cnccn1,-5,4%,?,3%,3%,1%,24µM*,27µM*
COc1ccc(OCC(=O)N2CCN(Cc3c[nH]c4ccccc34)CC2)cc1,nt,10%,-4%,0%,-5%,2%,nt,nt
CC1(C)C2([N+](=O)[O-])CNCC1([N+](=O)[O-])CNC2,12,-6%,5%,-2%,-5%,1%,nt,nt
Cc1nc2ccc(P(=O)(O)O)cc2s1,nt,nt,?,2%,nt,4%,nt,nt
